# Source: PubChem BioAssay
# Records with an inconclusive call do not appear. Active and inactive are the calls of the source.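 Rule for the calls, unless noted: active = binding below the plate cutoff, the plate median minus 3 SD, with a reading above zero; inconclusive = below the plate cutoff but reading exactly zero; inactive = the rest.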
# What was measured:
# [1] = rapamycin-like changes in RPL19A-GFP expression – cell-based, S. cerevisiae, multiplex flow cytometry, primary screen (AID 1862; in the data active = percent of DMSO control GFP below about 86%;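 note: lower values mimic rapamycin by blocking the RPL19A rise seen in DMSO cells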); details: S. cerevisiae RPL19A-GFP strain, flow cytometry fluorescence, 3 h; at 10 µM; stronger effect = lower value
# [2] = TOR pathway GLN3 branch reporter MEP2-GFP changes – S. cerevisiae, multiplex flow cytometry, primary screen (AID 1867;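 active = GFP response, as percent of the DMSO control, above the screen-wide mean plus 3 SD, about 139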;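 note: median GFP channel fluorescence of barcode-gated MEP2-GFP cells measured by flow cytometry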); details: S. cerevisiae MEP2-GFP strain, 3 h, at 10 µM, stronger effect = higher value, 100% means same as DMSO wells
# [3] = TOR pathway RTG branch CIT2 reporter changes – S. cerevisiae, GFP fusion, multiplex flow cytometry, primary screen (AID 1870;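 active = percent response above a set limit, the screen-wide mean plus 3 SD, cut at about 130% in these data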;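 note: barcoded CIT2-GFP strain pooled with four other GFP strains with rapamycin as positive control; median GFP fluorescence per well over plate mean of DMSO wells so 100% = DMSO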); details: S. cerevisiae CIT2-GFP expression, 3 h, at 10 µM, stronger effect = higher value
# [4] = TOR pathway LAP4-GFP level changes – S. cerevisiae, multiplex flow cytometry, primary screen (AID 1873;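 active = GFP signal, as percent of the solvent control, above the screen mean plus 3 SD, about 149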); details: S. cerevisiae LAP4-GFP expression, 3 h, at 10 µM, stronger effect = higher value
# [5] = yeast AGP1-GFP level changes, GLN3 branch – cell-based, multiplex flow cytometry, S. cerevisiae, primary screen (AID 1887;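 active = GFP signal above the screen-wide mean plus 3 SD, that is over about 124.5% of the solvent control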;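 note: AGP1-GFP fusion strain of S. cerevisiae within a five-strain barcoded multiplex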); details: 3 h, at 10 µM, stronger effect = higher value
# [6] = reduced mouse 2C T cell binding to pMHC/ICAM-1 vesicles – MLPCN validation set, flow cytometry, LFA-1/ICAM-1 modulator project, pilot screen (AID 2523;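 active = response below a set limit, under 55% cells CD8-positive and vesicle-bound, and CD8 cells' 90th-percentile brightness under 279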;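 for vesicle binding response: mean PE anti-B7-1 fluorescence of CD8+ cells relative to row control; 100% = QL9-loaded vesicles with DMSO vehicle in the same plate row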); details: 2C mouse CD8+ T cells, at 7 µM, stronger effect = lower value; double positive events: measured here: CD8+/vesicle+ event percentage
# [7] = target: Integrin beta-1 (Homo sapiens) + Integrin alpha-4 (Homo sapiens) (UniProt P13612+P05556); test: alpha4beta1 integrin LIBS antibody binding reduction – U937 cells, HUTS-21 mAb, flow cytometry, validation set, VLA-4 allosteric modulator project, pilot screen (AID 2674;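 active = inhibition above 50%, about 3 SD of the validation set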;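 note: antibody binding induced by the VLA-4 ligand LDV present at three times its Kd; 0% = LDV ligand with antibody and no compound and 100% = antibody without LDV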); details: HUTS-21 LIBS mAb binding, at 6.7 µM, stronger effect = higher value, binding induced by LDV ligand
# [8] = calorie-restriction mimetic ROS inhibitors, yeast – validation compound set, pilot screen (AID 2706;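 active = superoxide response below 65% of plate, a cut near 3 SD across the whole screen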;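 note: yeast exposed to compound for one week at 30 degrees C before staining; 100% = mean of all compound wells on the same plate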); details: S. cerevisiae aging, superoxide DHE fluorescence; at 10 µM, stronger effect = lower value
# [9] = target: Beta-adrenergic receptor kinase 1 (Homo sapiens) (UniProt P25098); test: GRK2 binders displacing RNA aptamer, biochemical, validation, human GRK2, bead flow cytometry (AID 488806;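 active = aptamer binding inhibition above 30%, about 3 SD of noise from non-fluorescent compounds; inactive = inhibition at or below 30%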); details: bead-bound GRK2, FAM-aptamer displacement, at 10 µM, stronger effect = higher value
# [10] = target: AP-2 complex subunit beta (Homo sapiens) (UniProt P63010); test: beta-arrestin/AP2 interaction blockers – biochemical, validation set, GST-AP2 beads, flow cytometry, pilot screen (AID 504541;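 active = inhibition above 54%, about 3 SD of non-fluorescent compounds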;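 note: AP2 carries R879A mutation and is captured from E. coli lysate; bead-bound FITC arrestin peptide fluorescence measuring arrestin peptide binding to AP2; 0% = DMSO wells and 100% = excess unlabeled arrestin peptide control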); details: FITC arrestin peptide, at 10 µM, stronger effect = higher value, AP2 beta2 appendage fragment, R879A mutant
# [11] = cytosolic pH regulators acting via V-ATPase – S. cerevisiae, pHLuorin, HTS validation (AID 504600; in the data active = response above about 15%;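 note: plate controls were DMSO for no effect and reference compound for full effect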); details: V-ATPase proton transport, at 10 µM, stronger effect = higher value
# [12] = tested on: anti-desmoglein-3 scFv antibody binding to human DSG3; test: blockers of pathogenic pemphigus antibody–desmoglein-3 binding – biochemical, validation compound set, bead-based, flow cytometry, pilot screen (AID 588368); details: Protein G beads, DSG3-Fc, scFv-GFP binding, at 10 µM, stronger effect = lower value;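 note: signal is the median channel fluorescence of bead-bound GFP antibody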
# [13] = Nile Red efflux blockade in pump-expressing yeast – validation compound set, multiplex, phenotypic, pilot screen (AID 588506;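 active = efflux inhibition above 0.42, the validation set average plus 4 SD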;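 note: Nile Red retained in cells so higher fluorescence means more efflux inhibition; 0 = negative control wells and 1 = enniatin B 25 µM full block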); details: S. cerevisiae pump-expressing triplex, Nile Red efflux flow cytometry; at 10 µM; stronger effect = higher value; the pumps come from Candida albicans
# [14] = target: ATP-binding cassette sub-family B member 6 (Homo sapiens) (UniProt Q9NP58); test: blockers of ABCB6-driven porphyrin uptake – K562-ABCB6 cells, flow cytometry, validation set, pilot screen (AID 588550;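 active = inhibition above the screen-wide mean plus 3 SD, about 51%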;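 note: 0% = DMSO wells and 100% = benzethonium chloride 70 µM positive control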); details: K562-ABCB6 porphyrin accumulation, 1 h, at 10 µM, stronger effect = higher value
# [15] = AML differentiation inducers, ER-HoxA9 marrow cells – cell-based, GFP/MAC1 double positive, flow cytometry, validation set, primary screen (AID 588685;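 active = differentiation response of at least 50%, scaled between solvent and reference control, from cells with both markers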;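 note: compound exposure lasts four days before antibody staining and flow analysis; 0% = DMSO wells and 100% = 5 µM fulvestrant positive control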); details: stronger effect = higher value, normalized: vehicle 0, fulvestrant 100
# ATP-binding cassette sub-family B member 6 (Homo sapiens), sequence (Q9NP58 whole entry, looked up): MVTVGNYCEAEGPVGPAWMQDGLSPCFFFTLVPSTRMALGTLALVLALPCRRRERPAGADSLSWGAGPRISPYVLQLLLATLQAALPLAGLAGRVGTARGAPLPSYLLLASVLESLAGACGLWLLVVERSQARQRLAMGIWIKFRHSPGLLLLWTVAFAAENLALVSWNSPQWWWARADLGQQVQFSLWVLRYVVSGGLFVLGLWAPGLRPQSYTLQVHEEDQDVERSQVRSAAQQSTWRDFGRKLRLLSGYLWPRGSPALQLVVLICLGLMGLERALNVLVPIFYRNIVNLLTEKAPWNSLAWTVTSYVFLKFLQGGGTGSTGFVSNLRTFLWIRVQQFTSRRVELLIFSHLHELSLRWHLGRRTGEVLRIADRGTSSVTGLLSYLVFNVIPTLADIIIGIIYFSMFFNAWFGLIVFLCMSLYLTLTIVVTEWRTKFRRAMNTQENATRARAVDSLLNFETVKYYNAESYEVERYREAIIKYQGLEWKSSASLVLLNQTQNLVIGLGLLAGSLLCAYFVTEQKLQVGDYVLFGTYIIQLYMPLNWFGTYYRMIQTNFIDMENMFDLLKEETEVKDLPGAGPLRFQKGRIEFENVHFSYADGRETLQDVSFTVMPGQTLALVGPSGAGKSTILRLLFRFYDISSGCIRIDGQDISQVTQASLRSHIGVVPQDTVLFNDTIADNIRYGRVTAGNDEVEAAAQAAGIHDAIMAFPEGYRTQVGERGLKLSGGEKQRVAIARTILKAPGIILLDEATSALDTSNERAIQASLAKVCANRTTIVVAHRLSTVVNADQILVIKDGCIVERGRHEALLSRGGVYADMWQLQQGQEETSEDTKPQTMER
# Beta-adrenergic receptor kinase 1 (Homo sapiens), sequence (P25098 whole entry, looked up): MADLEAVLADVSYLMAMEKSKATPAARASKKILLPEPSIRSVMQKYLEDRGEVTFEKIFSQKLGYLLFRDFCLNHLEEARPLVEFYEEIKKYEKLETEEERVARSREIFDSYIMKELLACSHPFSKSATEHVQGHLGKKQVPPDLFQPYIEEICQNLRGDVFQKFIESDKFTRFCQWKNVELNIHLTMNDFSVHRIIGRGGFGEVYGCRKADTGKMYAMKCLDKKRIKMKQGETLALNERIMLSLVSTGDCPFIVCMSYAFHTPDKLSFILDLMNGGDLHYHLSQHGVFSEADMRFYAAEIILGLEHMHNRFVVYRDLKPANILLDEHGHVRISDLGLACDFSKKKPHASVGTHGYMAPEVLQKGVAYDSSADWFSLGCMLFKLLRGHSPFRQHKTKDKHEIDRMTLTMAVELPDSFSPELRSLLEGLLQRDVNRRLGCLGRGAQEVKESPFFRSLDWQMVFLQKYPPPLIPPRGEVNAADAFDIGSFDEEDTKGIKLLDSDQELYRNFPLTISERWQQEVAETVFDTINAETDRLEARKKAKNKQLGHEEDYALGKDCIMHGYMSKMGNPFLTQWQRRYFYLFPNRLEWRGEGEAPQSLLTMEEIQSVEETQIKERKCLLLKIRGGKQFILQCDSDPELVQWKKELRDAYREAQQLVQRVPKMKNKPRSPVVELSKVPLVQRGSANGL
# AP-2 complex subunit beta (Homo sapiens), sequence (P63010 whole entry, looked up, the tested form may be a part, one chain of several): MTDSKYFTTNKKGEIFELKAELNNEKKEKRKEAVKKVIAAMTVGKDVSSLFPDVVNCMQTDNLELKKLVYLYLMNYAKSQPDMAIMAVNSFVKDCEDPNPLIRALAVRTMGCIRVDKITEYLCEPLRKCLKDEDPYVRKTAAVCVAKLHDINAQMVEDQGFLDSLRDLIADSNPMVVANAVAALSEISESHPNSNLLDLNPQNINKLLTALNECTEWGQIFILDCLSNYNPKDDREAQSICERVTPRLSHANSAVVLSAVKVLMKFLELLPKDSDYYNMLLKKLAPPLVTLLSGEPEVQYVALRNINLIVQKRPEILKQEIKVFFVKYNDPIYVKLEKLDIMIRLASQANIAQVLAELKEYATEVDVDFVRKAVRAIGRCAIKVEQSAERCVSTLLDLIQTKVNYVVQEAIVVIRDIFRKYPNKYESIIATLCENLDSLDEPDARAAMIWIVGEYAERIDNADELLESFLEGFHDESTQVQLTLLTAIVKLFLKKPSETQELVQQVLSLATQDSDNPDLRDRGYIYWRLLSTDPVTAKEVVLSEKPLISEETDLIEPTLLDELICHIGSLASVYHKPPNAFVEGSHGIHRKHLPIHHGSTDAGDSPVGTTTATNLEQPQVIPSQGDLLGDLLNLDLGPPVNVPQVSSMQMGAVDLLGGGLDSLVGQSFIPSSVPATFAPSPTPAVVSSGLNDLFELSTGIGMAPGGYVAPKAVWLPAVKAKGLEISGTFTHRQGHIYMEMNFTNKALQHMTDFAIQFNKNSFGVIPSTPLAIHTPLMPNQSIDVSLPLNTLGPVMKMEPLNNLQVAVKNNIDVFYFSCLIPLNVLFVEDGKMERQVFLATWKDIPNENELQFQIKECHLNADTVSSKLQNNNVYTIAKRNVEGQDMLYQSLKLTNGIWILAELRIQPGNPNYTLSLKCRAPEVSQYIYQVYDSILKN
# Integrin beta-1 (Homo sapiens) + Integrin alpha-4 (Homo sapiens), sequence (P05556 whole entry, looked up): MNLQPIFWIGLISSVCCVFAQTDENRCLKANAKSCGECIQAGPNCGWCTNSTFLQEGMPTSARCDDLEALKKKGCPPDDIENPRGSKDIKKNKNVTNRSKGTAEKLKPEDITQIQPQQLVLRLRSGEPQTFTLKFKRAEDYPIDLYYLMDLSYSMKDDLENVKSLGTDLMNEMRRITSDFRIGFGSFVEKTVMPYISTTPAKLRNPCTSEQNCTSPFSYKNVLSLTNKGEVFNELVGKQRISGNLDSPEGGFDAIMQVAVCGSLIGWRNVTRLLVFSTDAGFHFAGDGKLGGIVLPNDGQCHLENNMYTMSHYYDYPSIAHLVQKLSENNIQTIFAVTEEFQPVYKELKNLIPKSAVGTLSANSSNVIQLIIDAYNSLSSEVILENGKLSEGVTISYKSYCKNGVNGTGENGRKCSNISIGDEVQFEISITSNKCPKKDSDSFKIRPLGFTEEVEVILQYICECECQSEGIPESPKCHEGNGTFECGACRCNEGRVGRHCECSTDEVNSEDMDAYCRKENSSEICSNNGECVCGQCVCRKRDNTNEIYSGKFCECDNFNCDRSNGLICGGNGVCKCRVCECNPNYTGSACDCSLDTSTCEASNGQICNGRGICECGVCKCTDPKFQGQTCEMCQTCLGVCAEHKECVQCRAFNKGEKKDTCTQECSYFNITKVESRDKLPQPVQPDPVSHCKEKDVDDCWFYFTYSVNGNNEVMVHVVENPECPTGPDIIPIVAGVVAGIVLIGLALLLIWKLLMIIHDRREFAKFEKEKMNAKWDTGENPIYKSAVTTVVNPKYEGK
# Integrin beta-1 (Homo sapiens) + Integrin alpha-4 (Homo sapiens), sequence (P13612 whole entry, looked up): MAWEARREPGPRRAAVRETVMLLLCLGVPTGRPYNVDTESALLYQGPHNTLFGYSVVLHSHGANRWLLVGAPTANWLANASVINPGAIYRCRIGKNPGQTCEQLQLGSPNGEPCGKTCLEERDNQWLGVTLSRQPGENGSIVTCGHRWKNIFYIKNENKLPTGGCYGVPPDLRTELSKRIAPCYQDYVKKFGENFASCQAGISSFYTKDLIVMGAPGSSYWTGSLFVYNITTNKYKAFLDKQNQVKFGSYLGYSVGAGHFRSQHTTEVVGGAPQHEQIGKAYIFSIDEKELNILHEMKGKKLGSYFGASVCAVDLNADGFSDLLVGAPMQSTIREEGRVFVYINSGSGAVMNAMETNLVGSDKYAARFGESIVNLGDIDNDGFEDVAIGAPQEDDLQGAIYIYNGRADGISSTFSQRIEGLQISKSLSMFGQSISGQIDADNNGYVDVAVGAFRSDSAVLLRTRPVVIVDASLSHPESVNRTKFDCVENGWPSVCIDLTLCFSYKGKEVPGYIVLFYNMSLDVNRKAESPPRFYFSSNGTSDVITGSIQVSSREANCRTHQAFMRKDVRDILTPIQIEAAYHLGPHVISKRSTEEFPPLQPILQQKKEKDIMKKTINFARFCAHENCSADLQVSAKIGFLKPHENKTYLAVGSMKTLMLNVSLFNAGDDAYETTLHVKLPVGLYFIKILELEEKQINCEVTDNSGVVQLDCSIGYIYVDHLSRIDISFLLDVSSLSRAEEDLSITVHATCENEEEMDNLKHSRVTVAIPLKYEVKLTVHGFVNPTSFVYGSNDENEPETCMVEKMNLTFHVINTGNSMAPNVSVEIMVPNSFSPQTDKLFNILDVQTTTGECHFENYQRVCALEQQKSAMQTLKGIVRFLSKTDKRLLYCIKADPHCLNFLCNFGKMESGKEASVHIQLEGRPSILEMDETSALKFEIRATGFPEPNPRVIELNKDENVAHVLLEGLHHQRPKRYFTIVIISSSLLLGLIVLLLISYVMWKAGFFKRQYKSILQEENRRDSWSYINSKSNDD
Structure (SMILES),percent of DMSO control GFP [1],GFP response vs DMSO [2],percent response of DMSO control [3],GFP response vs DMSO [4],"GFP response, % of DMSO [5]",double positive events [6] [%],vesicle binding response [6],inhibition [7],superoxide response (% of plate) [8],aptamer binding inhibition [9],inhibition [10],response [11],binding (% of control) [12],efflux inhibition (fraction of control) [13],inhibition [14],differentiation response [15]
Cc1ccc2c(c1)OC(=O)CC2c1ccccc1 (stereo not given),100% (inactive),104% (inactive),96.9% (inactive),102% (inactive),99.6% (inactive),58,168% (inactive),12.8% (inactive),111% (inactive),5% (inactive),31.1% (inactive),-9.91% (inactive),95.6% (inactive),0.06 (inactive),0% (inactive),-11.5% (inactive)
Cc1ccccc1C(OCCN(C)C)c1ccccc1 (stereo not given),101% (inactive),98.9% (inactive),102% (inactive),85.3% (inactive),94.6% (inactive),51.2,111% (inactive),10.9% (inactive),106% (inactive),1% (inactive),-8.71% (inactive),9.28% (inactive),98.7% (inactive),0.03 (inactive),4% (inactive),-22.8% (inactive)
COc1ccc2nc(Nc3nc(CSc4ccc(C)cc4)cc(=O)[nH]3)nc(C)c2c1,99% (inactive),103% (inactive),98.8% (inactive),90.3% (inactive),104% (inactive),63.5,217% (inactive),8.15% (inactive),104% (inactive),0% (inactive),8.24% (inactive),-0.97% (inactive),103% (inactive),-0.43 (inactive),6% (inactive),-24.4% (inactive)
O=C(CCCCC(=O)NC1CCCC1)NC1CCCC1,96.8% (inactive),102% (inactive),105% (inactive),95.4% (inactive),93.7% (inactive),53.7,181% (inactive),10% (inactive),103% (inactive),0% (inactive),3.46% (inactive),3.11% (inactive),102% (inactive),0.29 (inactive),6% (inactive),-11.5% (inactive)
CC(C)[N+]1(C)[C@@H]2CC[C@H]1CC(OC(=O)C(CO)c1ccccc1)C2 (stereo not given in full),101% (inactive),95.9% (inactive),102% (inactive),101% (inactive),104% (inactive),53.4,158% (inactive),27.7% (inactive),94.6% (inactive),-2% (inactive),7.81% (inactive),2.53% (inactive),102% (inactive),-0.12 (inactive),11% (inactive),-9.89% (inactive)
CCCOc1ccc(-c2cc(C(=O)NCC3CCCO3)c3ccccc3n2)cc1 (stereo not given),99.5% (inactive),102% (inactive),91% (inactive),105% (inactive),84.4% (inactive),55.9,199% (inactive),13.8% (inactive),91.2% (inactive),1% (inactive),-3.49% (inactive),6.44% (inactive),97.3% (inactive),0.18 (inactive),12% (inactive),7.87% (inactive)
O=C(O)c1ccccc1O,101% (inactive),101% (inactive),96.9% (inactive),97.4% (inactive),98.8% (inactive),59,178% (inactive),15.6% (inactive),100% (inactive),3% (inactive),0.05% (inactive),-0.04% (inactive),104% (inactive),0.44 (active),0% (inactive),-9.89% (inactive)
COc1ccc(OC)c(-n2c(Cn3c(-c4ccccn4)nc4ccccc43)n[nH]c2=S)c1,98.5% (inactive),101% (inactive),93% (inactive),90.3% (inactive),91.8% (inactive),62.6,144% (inactive),7.22% (inactive),97.4% (inactive),1% (inactive),6.75% (inactive),-0.2% (inactive),105% (inactive),0.44 (active),-8% (inactive),-9.89% (inactive)
CCc1c(C)c2ccc(OCC(=O)OC(C)C)c(C)c2oc1=O,98.1% (inactive),96.9% (inactive),93% (inactive),89.3% (inactive),88.5% (inactive),57.1,142% (inactive),7.22% (inactive),101% (inactive),-3% (inactive),19.5% (inactive),3.44% (inactive),101% (inactive),0.29 (inactive),8% (inactive),-18% (inactive)
CC(C)[N+](C)(CCOC(=O)C1c2ccccc2Oc2ccccc21)C(C)C,99.6% (inactive),101% (inactive),109% (inactive),85.3% (inactive),101% (inactive),56,192% (inactive),1.62% (inactive),81.9% (inactive),0% (inactive),-3.24% (inactive),9.45% (inactive),97.3% (inactive),-0.09 (inactive),7% (inactive),1.41% (inactive)
